The whole screen tested about 5,500 compounds, of which about 2,000 (36%) were called active. About 18% were inconclusive and are not listed. Rule as the data show it: active = normalized growth mostly below about 0.91 (no sharp cut-off); inconclusive = no clear call, values can overlap the other calls; inactive = mostly above about 0.92. The list shows a part of the results.
Experiment: chemical genetic growth profiling, strain panel (AID 1159580);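 also: tested at 20 µM; growth read once vehicle control cultures reached saturation at 30 °C; 1 = growth at the plate median or of vehicle wells; lower values mean less growth of the strain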
Conditions: S. cerevisiae deletion strains, growth OD
[1] = locus YHR030C, strain SLT2, stronger effect = lower value
[2] = locus YHR079C, strain IRE1, stronger effect = lower value
[3] = locus YJL095W, strain BCK1, stronger effect = lower value
[4] = locus YJR066W, strain TOR1, stronger effect = lower value
[5] = locus YLR113W, strain HOG1, stronger effect = lower value
[6] = locus YNL183C, strain NPR1, stronger effect = lower value
[7] = locus YOR231W, strain MKK1, stronger effect = lower value
[8] = locus YPL256C, strain CLN2, stronger effect = lower value

Measured: normalized growth

C[N+]1(C)CCc2cc3c(cc2[C@H]1C1OC(=O)c2c1ccc1c2OCO1)OCO3 (stereo partly drawn)
inactive: locus YAL021C, strain ccr4, stronger effect = lower value 0.981 | locus YAL026C, strain drs2, stronger effect = lower value 0.987 | locus YAL030W, strain snc1, stronger effect = lower value 0.999 | locus YBL061C, strain skt5, stronger effect = lower value 1 | locus YBR009C, strain hhf1, stronger effect = lower value 0.992 | locus YBR023C, strain chs3, stronger effect = lower value 1.01 | locus YBR171W, strain sec66, stronger effect = lower value 1 | locus YBR231C, strain swc5, stronger effect = lower value 1.01 | locus YBR279W, strain paf1, stronger effect = lower value 0.997 | locus YCL011C, strain gbp2, stronger effect = lower value 0.999 | locus YCL016C, strain dcc1, stronger effect = lower value 0.991 | locus YCL061C, strain MRC1, stronger effect = lower value 0.994 | locus YCL069W, strain vba3, stronger effect = lower value 0.999 | locus YCR088W, strain abp1, stronger effect = lower value 0.997 | locus YDL005C, strain med2, stronger effect = lower value 1 | locus YDL040C, strain nat1, stronger effect = lower value 0.996 | locus YDR001C, strain nth1, stronger effect = lower value 0.983 | locus YDR069C, strain doa4, stronger effect = lower value 1.02 | locus YDR137W, strain rgp1, stronger effect = lower value 0.996 | locus YDR159W, strain sac3, stronger effect = lower value 1.07 | locus YDR195W, strain ref2 0.989 | locus YDR297W, strain sur2, stronger effect = lower value 1.01 | locus YDR334W, strain swr1, stronger effect = lower value 0.986 | locus YDR335W, strain msn5, stronger effect = lower value 0.996 | locus YDR392W, strain spt3, stronger effect = lower value 0.982 | locus YEL003W, strain gim4, stronger effect = lower value 1 | locus YEL037C, strain rad23, stronger effect = lower value 0.99 | locus YEL061C, strain CIN8 (second series), stronger effect = lower value 0.99 | locus YER015W, strain faa2, stronger effect = lower value 0.992 | locus YER016W, strain bim1, stronger effect = lower value 1 | locus YER111C, strain swi4, stronger effect = lower value 1.01 | locus YER155C, strain BEM2 (second series), stronger effect = lower value 1 | locus YFR010W, strain ubp6, stronger effect = lower value 0.989 | locus YGL167C, strain pmr1, stronger effect = lower value 0.998 | locus YGL173C, strain kem1, stronger effect = lower value 1.01 | locus YGL227W, strain vid30, stronger effect = lower value 1 | locus YGL240W, strain doc1, stronger effect = lower value 1.01 | locus YGL253W, strain hxk2, stronger effect = lower value 0.995 | locus YHR013C, strain ard1, stronger effect = lower value 0.957 | locus YHR027C, strain rpn1, stronger effect = lower value 0.992 | [1] 1.06 | [2] 1.06 | locus YHR142W, strain chs7, stronger effect = lower value 0.981 | locus YJL092W, strain hpr5, stronger effect = lower value 0.995 | locus YJL095W, strain BCK1 (second series), stronger effect = lower value 0.994 | [3] 1.06 | locus YJL115W, strain asf1, stronger effect = lower value 0.978 | locus YJL129C, strain trk1, stronger effect = lower value 1 | locus YJL154C, strain vps35, stronger effect = lower value 0.991 | locus YJL164C, strain tpk1, stronger effect = lower value 0.98 | locus YJL166W, strain qcr8, stronger effect = lower value 1 | locus YJL187C, strain SWE1, stronger effect = lower value 1.02 | [4] 0.973 | locus YKL160W, strain elf1, stronger effect = lower value 0.989 | locus YKR026C, strain gcn3, stronger effect = lower value 0.991 | locus YKR091W, strain srl3, stronger effect = lower value 0.988 | locus YLL001W, strain dnm1, stronger effect = lower value 0.97 | locus YLL026W, stronger effect = lower value 1 | locus YLL041C, strain sdh2, stronger effect = lower value 0.993 | locus YLR027C, strain aat2, stronger effect = lower value 1.01 | [5] 1.03 | locus YLR221C, strain rsa3, stronger effect = lower value 1.03 | locus YLR258W, strain gsy2, stronger effect = lower value 1.01 | locus YLR262C, strain YPT6 (second series), stronger effect = lower value 0.995 | locus YLR320W, strain mms22, stronger effect = lower value 1.03 | locus YLR342W, strain FKS1, stronger effect = lower value 0.996 | locus YLR357W, strain rsc2, stronger effect = lower value 0.956 | locus YLR370C, strain arc18, stronger effect = lower value 1.01 | locus YLR384C, strain iki3, stronger effect = lower value 0.999 | locus YML120C, strain ndi1, stronger effect = lower value 0.991 | locus YMR058W, strain fet3, stronger effect = lower value 0.986 | locus YMR125W, strain sto1, stronger effect = lower value 0.97 | locus YMR129W, stronger effect = lower value 1 | locus YMR205C, strain PFK2, stronger effect = lower value 0.971 | locus YMR231W, strain pep5, stronger effect = lower value 0.983 | locus YNL071W, strain lat1, stronger effect = lower value 0.997 | [6] 0.974 | locus YNL209W, strain ssb2, stronger effect = lower value 1 | locus YNL248C, strain rpa49, stronger effect = lower value 0.959 | locus YNL322C, strain KRE1 (second series), stronger effect = lower value 1 | locus YNR049C, strain mso1, stronger effect = lower value 1.01 | locus YOR001W, strain rrp6, stronger effect = lower value 1.01 | locus YOR070C, strain gyp1, stronger effect = lower value 1.02 | locus YOR080W, strain dia2, stronger effect = lower value 1.01 | locus YOR083W, strain WHI5, stronger effect = lower value 0.997 | locus YOR106W, strain vam3, stronger effect = lower value 0.963 | [7] 1.03 | locus YOR265W, strain rbl2, stronger effect = lower value 1.01 | locus YOR270C, strain vph1, stronger effect = lower value 0.967 | locus YOR290C, strain snf2, stronger effect = lower value 0.95 | locus YPL051W, strain arl3, stronger effect = lower value 1.04 | locus YPL078C, strain atp4, stronger effect = lower value 0.965 | locus YPL106C, strain sse1, stronger effect = lower value 0.999 | locus YPL240C, strain hsp82, stronger effect = lower value 1.01 | [8] 1.03

CC(C)N=c1cc2n(-c3ccc(Cl)cc3)c3ccccc3nc-2cc1Nc1ccc(Cl)cc1
active: [2] 0.812 | [3] 0.869 | [5] 0.807 | [7] 0.831 | [8] 0.818
inactive: [1] 0.929 | [4] 0.948 | [6] 0.9
